Some test systems named below: HCT-15 colon; HT29 colon; SNB-75 CNS; U251 CNS; PC-3 prostate; SK-MEL-5 melanoma; UACC-62 melanoma; SK-MEL-28 melanoma; SK-MEL-2 melanoma; EKVX NSCLC; SN12C renal; UO-31 renal; TK-10 renal; ACHN renal; CAKI-1 renal; CCRF-CEM leukemia; MOLT-4 leukemia; LOX IMVI melanoma; A498 renal; SNB-19 CNS.
What all share (test): NCI-60 one-dose screen, 48 h (100 = growth as untreated, 0 = no growth, -100 = all killed)
What all share (settings): 10 µM unless noted

The structures appear in SMILES notation. This is part of a sample that, as a whole, favours compounds with a hit. Of some 83,000 tested, about 20% had one in any assay.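 Negative percent growth values reflect cell death: -40 means 40% of the cells present at the start died, and -100 means all died.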 Unmarked numbers belong to inactive results. Active and inactive are the calls of the source. How the source made its calls: active means growth percent below 10; inactive means the rest.

Drawing on PubChem BioAssay (NCI), this text covers growth for 9 compounds.

Consider `Cc1ccccc1CNc1ccc(N2CCOCC2)cc1`, for which the growth with HCT-15 colon is 101%; in the test with HT29 colon, 105%; in the test on SNB-75 CNS, 92.7%; in the test on U251 CNS it was 100%; in the test with PC-3 prostate it was 99.6%; in the test on SK-MEL-5 melanoma it was 99.5%. The growth in the test with UACC-62 melanoma is 94.8%; in the test with SK-MEL-28 melanoma, 99.8%; in the test on SK-MEL-2 melanoma it was 102%; with EKVX NSCLC, 104%; with SN12C renal, 96.3%; in the test with UO-31 renal it was 107%. Also, the growth was 95.3% in the test with TK-10 renal; 108% in the test with ACHN renal; 99.1% in the test on CAKI-1 renal; 112% in the test on CCRF-CEM leukemia; 101% in the test on MOLT-4 leukemia.
For the compound `COc1ccccc1Nc1cc(O)c2c(=O)cc(-c3ccccc3)oc2c1`, the growth in the test on HCT-15 colon was 29.3%; with HT29 colon, 17%; in the test with SNB-75 CNS it was -4.79% (active); in the test on U251 CNS, 22.1%; with PC-3 prostate, 54.5%; in the test on SK-MEL-5 melanoma it was 24.6%. Further, the growth with UACC-62 melanoma is 35.8%; in the test on LOX IMVI melanoma, 39.9%; in the test with SK-MEL-28 melanoma, 56.5%; in the test on SK-MEL-2 melanoma, 13.7%; in the test on EKVX NSCLC, 57.4%; in the test with SN12C renal, 36.6%. Also, the growth in the test with UO-31 renal was 46.6%; in the test with TK-10 renal it was 66.3%; in the test with ACHN renal, 50.8%; in the test on CAKI-1 renal, 41.3%; with A498 renal it was 11.6%; in the test on CCRF-CEM leukemia, 7.29% (active). Moreover, in the test with MOLT-4 leukemia, the growth was 25.9%.
Turning to `CSc1nc(O)c(-c2ccccc2)c(=O)[nH]1`, the growth with HCT-15 colon was 102%; in the test on HT29 colon, 99.9%; in the test with SNB-75 CNS, 97.1%; in the test with U251 CNS it was 101%; with PC-3 prostate it was 96.9%; with SK-MEL-5 melanoma, 101%. In addition, the growth is 93.1% in the test with UACC-62 melanoma; 101% in the test with LOX IMVI melanoma; 101% in the test with SK-MEL-28 melanoma; 103% in the test on SK-MEL-2 melanoma; 94.6% in the test on EKVX NSCLC; 96.9% in the test on SN12C renal. For the same compound, the growth with UO-31 renal was 92%; with TK-10 renal, 97%; in the test on ACHN renal, 93.3%; in the test on CAKI-1 renal it was 93.6%; in the test on CCRF-CEM leukemia it was 102%; in the test with MOLT-4 leukemia it was 97%.
As for `O=S(=O)(c1ccc(N/N=C\c2ccccc2)cc1)c1ccc(N/N=C/c2ccccc2)cc1`, the growth in the test on HCT-15 colon is 88.7%; in the test with HT29 colon, 54.7%; with SNB-19 CNS, 81.4%; with U251 CNS, 66.6%; in the test with PC-3 prostate, 55.7%; with SK-MEL-5 melanoma, 74.7%. Besides, the growth in the test on UACC-62 melanoma is 70.8%; in the test on LOX IMVI melanoma, 63.4%; in the test with SK-MEL-28 melanoma, 75.6%; in the test with SK-MEL-2 melanoma, 76.5%; with EKVX NSCLC, 73.7%; in the test on SN12C renal, 64.9%. Also, the growth in the test on UO-31 renal was 88.3%; in the test on TK-10 renal, 59.4%; with ACHN renal it was 57.4%; with CAKI-1 renal, 67.7%; with CCRF-CEM leukemia, 88.7%; in the test with MOLT-4 leukemia it was 82.4%.
For the compound `O=C(CCN1CCCC1)Nc1ccc2c(Nc3ccccc3)c3ccccc3nc2c1`, the growth with HCT-15 colon was -3.61% (active); with HT29 colon, 4.21% (active); in the test with U251 CNS, 0.528% (active); in the test on PC-3 prostate, 19.9%; with SK-MEL-5 melanoma it was 40.4%; in the test with UACC-62 melanoma it was 30.3%. Moreover, the growth in the test on LOX IMVI melanoma is -55.3% (active); in the test on SK-MEL-28 melanoma it was 62.3%; with SK-MEL-2 melanoma, 41.4%; with EKVX NSCLC, 59.3%; in the test with SN12C renal, 13.3%; in the test with UO-31 renal, -28.3% (active). In addition, the growth was 1.74% (active) in the test with TK-10 renal; 1.77% (active) in the test on ACHN renal; -11.9% (active) in the test with CAKI-1 renal; -8.84% (active) in the test with CCRF-CEM leukemia; -4.75% (active) with MOLT-4 leukemia.
Turning to `CC(c1ccccc1)n1ccnc1CO` (stereo not drawn), the growth in the test on HCT-15 colon is 107%; in the test on HT29 colon it was 119%; with SNB-19 CNS it was 98.5%; in the test on U251 CNS, 98.9%; in the test on PC-3 prostate it was 94.7%; in the test with SK-MEL-5 melanoma, 93.4%. For the same compound, the growth in the test with UACC-62 melanoma was 104%; in the test on LOX IMVI melanoma, 96.3%; in the test with SK-MEL-28 melanoma it was 94.5%; with SK-MEL-2 melanoma it was 111%; in the test on EKVX NSCLC, 93.3%; with UO-31 renal, 95.4%. Further, the growth in the test with TK-10 renal was 88.2%; with ACHN renal it was 103%; in the test with CAKI-1 renal, 88.9%; with CCRF-CEM leukemia, 105%; with MOLT-4 leukemia it was 107%.
Regarding `N/C(=N\N=C\c1cc2ccccc2s1)N/N=C/c1cc2ccccc2s1`, the growth in the test with HCT-15 colon was 105%; with HT29 colon, 108%; with SNB-19 CNS, 97%; in the test on U251 CNS it was 113%; in the test with PC-3 prostate, 97.4%; in the test on SK-MEL-5 melanoma it was 98%. Also, the growth with LOX IMVI melanoma is 100%; with SK-MEL-28 melanoma, 106%; in the test on SK-MEL-2 melanoma, 109%; in the test on EKVX NSCLC, 95.6%; in the test with SN12C renal, 96.9%; in the test with UO-31 renal it was 87.7%. Further, the growth is 115% in the test on TK-10 renal; 95.3% with CAKI-1 renal; 96.5% in the test on A498 renal; 99.2% with CCRF-CEM leukemia; 101% in the test on MOLT-4 leukemia.
Turning to `Cn1c(=O)c2[nH]c(CCCc3nc4c([nH]3)c(=O)n(C)c(=O)n4C)nc2n(C)c1=O`, the growth is 115% in the test with HCT-15 colon; 109% in the test on HT29 colon; 101% in the test with SNB-19 CNS; 107% in the test on U251 CNS; 103% in the test on SK-MEL-5 melanoma; 96.8% with UACC-62 melanoma. Also, the growth in the test on LOX IMVI melanoma is 105%; in the test with SK-MEL-28 melanoma, 131%; with SK-MEL-2 melanoma, 109%; in the test on SN12C renal, 103%; in the test with UO-31 renal, 102%; with TK-10 renal, 118%. Besides, the growth with ACHN renal is 103%; in the test on CAKI-1 renal, 108%; in the test on A498 renal, 142%; in the test on CCRF-CEM leukemia, 124%; in the test on MOLT-4 leukemia, 136%.
As to `Nc1ccccc1NC(=O)c1ccc(CN2CCC/C(=C\c3cccc(Cl)c3)C2=O)cc1`, the growth in the test on HCT-15 colon is 15.4%; with HT29 colon, 1.41% (active); in the test with SNB-19 CNS, 24.3%; in the test with U251 CNS, 13.7%; with PC-3 prostate, 17.7%; in the test with SK-MEL-5 melanoma, -41.9% (active). In addition, the growth is 27.1% with UACC-62 melanoma; 9.7% (active) with LOX IMVI melanoma; 48.2% in the test on SK-MEL-28 melanoma; 11.1% in the test with SK-MEL-2 melanoma; 20.4% in the test with EKVX NSCLC; 5.8% (active) in the test with SN12C renal. Further, the growth in the test with UO-31 renal is 22.6%; in the test on TK-10 renal, 4.89% (active); with ACHN renal, 5.98% (active); in the test on A498 renal, -11% (active); in the test with CCRF-CEM leukemia it was 4.02% (active); with MOLT-4 leukemia it was 1.63% (active).
